These results are taken from ChEMBL document CHEMBL3988442, “University of Dundee, Small-Polar-MMV Screening Library” (2021).

The assay concerns Plasmodium falciparum. In words: Calibr Malaria Delayed Death Assay SOP. Format: functional, organism-based. Also noted: scale not given: in the data most compounds retested in dose-response had high values. The note with it: concentration 4.99e-06 (unit not given; other assays of the set use mol/L).

Where “and” joins values, the source holds several entries; their conditions need not be identical. Equal values may be shown once. Hit rate of the full screen: of about 38,000 compounds, about 1,200 (3.2%) showed an effect of 50% or more. The median lay at about -58%. The sample holds strong results, similar compounds and a random draw of the others, so the mix is not that of the screen.

For `Cc1cnc(C(=O)N2CCOCC2C)cn1` (stereo not drawn), the “Percent Effect” value was -104.7%.

`Cn1cc(NS(=O)(=O)CC2CCCCO2)cn1` (stereo not drawn): the “Percent Effect” value is given as -113.3%.

In the case of `Cc1nc(CCN)cc(N2CCOc3ccc(Cl)cc3C2)n1`, the “Percent Effect” value is given as 34.3%.

`NCc1n[nH]c(-c2cccc(F)c2)n1`: the “Percent Effect” value was -72.36%.

With `CN(C)CCNC(=O)C1Cc2nc(-c3ccsc3)sc2N1CC1CC1.O=C(O)C(F)(F)F` (stereo not drawn), the “Percent Effect” value is recorded as 9.733%.

Regarding `COCCNC(=O)Cn1c(-c2ccc(Cl)cc2)nc(C)c(CCO)c1=O`, the “Percent Effect” value is -30.51%.

With `CCOC(=O)N1CCC2(CCCN(C3CCOCC3)C2=O)C1` (stereo not drawn), the “Percent Effect” value was -44.33%.

Regarding `Cc1noc([C@H]2COC[C@H]3CN(C(=O)Cc4cccs4)C[C@H]32)n1`, the “Percent Effect” value is recorded as -60.46%.

Regarding `CCc1noc(C)c1C(=O)N1CCC2(CCCN(CC(C)(C)C)C2=O)C1` (stereo not drawn), the “Percent Effect” value (4.99 µM) is -34.55% and -37.04%.

In the case of `CC(=O)Nn1ccc2c(nnc3c(-c4ccc(F)cc4)cnn32)c1=O`, the “Percent Effect” value is -66.29%.

For the molecule `CCN1CCC(CNCc2cc(C)ccc2OC)C1` (stereo not drawn), the “Percent Effect” value was 82.22%.

Take `COc1cccc(OC2CN(C(=O)c3c(C)noc3C)C2)c1`: the “Percent Effect” value is on record as -22.85%.

On to `O=C(Nc1cnn(COc2ccc(F)cc2Cl)c1)C1CC1`, for which the “Percent Effect” value turned out to be 66.71%.

Consider `COc1ccc(-c2nc(CNC3CCc4nc(C)nn4C3)no2)cc1` (stereo not drawn), for which the “Percent Effect” value is given as -54.43%.

`O=S(=O)(NCCCN1CCCC1)c1cc(F)cc(F)c1`: the “Percent Effect” value is reported as 66.12%.

As for `CN(C)c1nc2c(c(N3CCc4ccccc4C3)n1)CCNC2`, the “Percent Effect” value is recorded as 30.67%.

In the case of `O=C(CN1CCCC(c2ccn[nH]2)C1)Nc1nc2c(s1)CCCC2` (stereo not drawn), the “Percent Effect” value is 85.91%.

For `COc1ccc(-n2ncc(C(C)NC3Cc4ccccc4C3)c2C)cc1` (stereo not drawn), the “Percent Effect” value is recorded as 1.566%.

As to `O=C(c1cccc2c1OCO2)N1CCCC(n2ccnc2)C1` (stereo not drawn), the “Percent Effect” value is on record as -40.58%.

With `CCN(C)S(=O)(=O)NCC1CCN(Cc2ccccc2F)C1` (stereo not drawn), the “Percent Effect” value was determined as 42.63%.

`COc1cccc(OC)c1-c1ccnc2cc(CC(=O)N(C)C)nn12`: the “Percent Effect” value amounted to -114.9%.

For the molecule `COc1cccn(CC(=O)N(C)Cc2ccoc2)c1=O`, the “Percent Effect” value is given as -45.98%.

`CCc1c(C)sc2nc3n(CC(N)=O)nc(SC)n3c(=O)c12`: the “Percent Effect” value is recorded as -38.8%.

Take `Cl.c1cc(CNCc2ccnc(N3CCOCC3)c2)c2c(c1)OCO2`: the “Percent Effect” value is on record as -34.78%.

Regarding `COc1ccc2c(c1)OCC(CNC(=O)c1ccc3[nH]nnc3c1)C2` (stereo not drawn), the “Percent Effect” value was found to be -64.67%.

Consider `CCCN(CCC)c1ncc(S(=O)(=O)c2ccc(C)cc2)c(N)n1`, for which the “Percent Effect” value is 12.69%.

On to `Cc1nnc(SCc2cccc(F)c2)n1CC(N)=O`, for which the “Percent Effect” value is recorded as -112.6%.

In the case of `Cc1ccc(C2(CN(C)Cc3c(C)nn(C)c3C)CCNCC2)nc1`, the “Percent Effect” value is 16.34%.
